Among the data in PubChem BioAssay (EPA / NIEHS) are outcome and AC50 values, retold here.

The target of assay [1] is CCAAT/enhancer-binding protein beta (Homo sapiens) (UniProt P17676). Description: ATG_C_EBP_CIS: Attagene CIS-FACTORIAL HepG2 Assay for human CCAAT/Enhancer Binding Protein (C/EBP) beta (AID 2282927). As to conditions: HepG2 Attagene cis-factorial transcription factor reporter; actives raise or lower the signal. An outline of the steps:
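HepG2 transiently transfected with multiplexed reporter units under cis-regulatory promoters reporting endogenous C/EBPb activity. After 24 h exposure, reporter mRNA assayed by RT-PCR, fluorescent labelling, HpaI digestion and capillary electrophoresis; bidirectional fitting versus DMSO.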

A short description of assay [2]: ATG_CMV_CIS: Attagene CIS-FACTORIAL HepG2 Assay for human CMV (Internal Marker) (AID 2282928).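 Also: endpoint acts as a background internal control marker rather than a target.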 The settings on record: HepG2 CMV promoter reporter, transcription factor profiling; actives raise or lower the signal. An outline of the steps: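 Fluorescence intensity of RT-PCR-derived reporter fragments, resolved by capillary electrophoresis, gives the signal. HepG2 liver cells bearing transfected cis-element reporters were treated 24 h; activity in either direction was fit relative to DMSO-treated controls.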

The nature of assay [3]: ATG_DR4_LXR_CIS: Attagene CIS-FACTORIAL HepG2 Assay for human Liver X Receptor (LXR), DR4 submotif (AID 2282929). As to conditions: HepG2 Attagene DR4 cis-reporter, mRNA transcription; actives raise or lower the signal. Put shortly:
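Measures endogenous transcription factor activity via a DR4-driven reporter transcript in human HepG2 cells. Compounds incubated 24 h; mRNA quantified by RT-PCR and capillary electrophoresis, analysed as gain or loss of signal versus DMSO.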

Assay [4] concerns the target Aryl hydrocarbon receptor (Homo sapiens) (UniProt P35869). Kind of assay: ATG_Ahr_CIS: Attagene CIS-FACTORIAL HepG2 Assay for human Aryl Hydrocarbon Receptor (Ahr) (AID 2282930). As to conditions: HepG2 AhR cis-factorial reporter transcription; actives raise or lower the signal. Put shortly: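 HepG2 cells transiently transfected with cis-element-driven multiplexed reporter units; endogenous AhR activity read as reporter mRNA 24 h after dosing, via RT-PCR, 6-FAM labelling, HpaI digestion and capillary electrophoresis. Bidirectional fit relative to DMSO.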

A short description of assay [5]: ATG_AP_1_CIS: Attagene CIS-FACTORIAL HepG2 Assay for human Activator Protein 1 (AP-1) (AID 2282931). As to conditions: HepG2 Attagene cis-factorial AP-1 reporter mRNA; actives raise or lower the signal. An outline of the steps:
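Bidirectional concentration-response fitting against DMSO controls. Underlying signal: reporter mRNA from cis-promoter constructs in transiently transfected HepG2, measured after 24 h by RT-PCR and capillary electrophoresis.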

Assay [6] can be described thus: ATG_AP_2_CIS: Attagene CIS-FACTORIAL HepG2 Assay for human Activator Protein 2 (AP-2) (AID 2282932). The settings on record: HepG2 AP-2 cis-reporter, Attagene transcription factor profiling; actives raise or lower the signal. An outline of the steps:
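Liver-derived HepG2 line, cis-reporter system measuring endogenous factors; 24 h dosing; reporter mRNA detected by fluorescent RT-PCR and capillary electrophoresis.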

Assay [7] in a line: ATG_BRE_CIS: Attagene CIS-FACTORIAL HepG2 Assay for human Bone Morphogenetic Protein (BMP) Response Element (BRE) (AID 2282933). The settings on record: HepG2 BMP response element reporter, Attagene transcription factor profiling; actives raise or lower the signal. Put shortly: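 Transient MRTU transfection of human HepG2 liver cells; 24 h compound treatment; total RNA isolated, reverse-transcribed, PCR-amplified, 6-FAM labelled, HpaI-cut, capillary electrophoresis. DMSO = negative control/baseline, bidirectional fit.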

Assay [8] addresses Transcription factor E2F1 (Homo sapiens) (UniProt Q01094). Description: ATG_E2F_CIS: Attagene CIS-FACTORIAL HepG2 Assay for human E2F Transcription Factor 1 (AID 2282935). The settings on record: HepG2 Attagene cis-reporter, E2F reporter RNA transcripts; actives raise or lower the signal. An outline of the steps: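 Liver-derived HepG2 cells expressing transfected promoter-driven reporter units received test chemical for 24 hours. Signal gains or losses were fitted bidirectionally against DMSO.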

The target of assay [9] is Retinoic acid receptor alpha (Homo sapiens) (UniProt P10276). Kind of assay: ATG_DR5_RAR_CIS: Attagene CIS-FACTORIAL HepG2 Assay for human Retinoic Acid Receptor Alpha (RARE), DR5 submotif (AID 2282934).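 As to AC50: reporter responds to endogenous RAR alpha beta and gamma in HepG2 not RARA alone.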 The settings on record: HepG2 Attagene cis-factorial RARE DR5 reporter, mRNA; actives raise or lower the signal. Put shortly: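 HepG2 cells transiently transfected with multiplexed reporter units; DR5 cis-element drives reporter through endogenous transcription factors. After 24 h dosing, reporter mRNA quantified by RT-PCR, fluorescent labeling, HpaI digestion and capillary electrophoresis; bidirectional fitting versus DMSO.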
Sequence of Retinoic acid receptor alpha (Homo sapiens) (P10276 whole entry, looked up): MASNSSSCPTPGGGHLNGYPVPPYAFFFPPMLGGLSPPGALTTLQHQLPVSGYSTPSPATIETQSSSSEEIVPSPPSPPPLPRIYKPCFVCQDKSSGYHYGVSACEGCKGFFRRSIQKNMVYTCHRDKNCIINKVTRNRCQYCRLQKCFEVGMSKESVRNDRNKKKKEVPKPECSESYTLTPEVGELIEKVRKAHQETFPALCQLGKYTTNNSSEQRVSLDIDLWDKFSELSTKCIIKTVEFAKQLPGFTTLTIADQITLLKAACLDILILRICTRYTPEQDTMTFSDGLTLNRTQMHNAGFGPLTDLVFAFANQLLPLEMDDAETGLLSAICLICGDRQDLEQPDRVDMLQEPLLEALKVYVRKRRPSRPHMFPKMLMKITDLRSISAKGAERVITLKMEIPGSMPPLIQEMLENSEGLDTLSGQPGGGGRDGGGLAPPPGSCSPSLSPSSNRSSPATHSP

The structures appear in SMILES notation. Active and inactive are the calls of the source. The calls were made as follows: active = hit-call score of the fitted dose curve at least 0.9, where 1 is the maximum; inactive = score below 0.9.

Sequence of Transcription factor E2F1 (Homo sapiens) (Q01094 whole entry, looked up): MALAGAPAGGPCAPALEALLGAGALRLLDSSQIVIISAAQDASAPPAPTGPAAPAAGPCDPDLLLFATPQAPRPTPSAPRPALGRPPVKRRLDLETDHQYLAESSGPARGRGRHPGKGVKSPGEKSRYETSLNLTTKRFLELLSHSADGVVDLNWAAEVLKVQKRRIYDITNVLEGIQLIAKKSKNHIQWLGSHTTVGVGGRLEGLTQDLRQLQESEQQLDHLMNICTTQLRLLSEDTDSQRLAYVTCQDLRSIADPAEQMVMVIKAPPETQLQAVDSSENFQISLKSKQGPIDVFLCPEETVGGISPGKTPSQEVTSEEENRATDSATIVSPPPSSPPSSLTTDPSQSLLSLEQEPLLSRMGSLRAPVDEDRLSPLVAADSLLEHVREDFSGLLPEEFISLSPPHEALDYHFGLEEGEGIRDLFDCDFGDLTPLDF
Sequence of CCAAT/enhancer-binding protein beta (Homo sapiens) (P17676 whole entry, looked up): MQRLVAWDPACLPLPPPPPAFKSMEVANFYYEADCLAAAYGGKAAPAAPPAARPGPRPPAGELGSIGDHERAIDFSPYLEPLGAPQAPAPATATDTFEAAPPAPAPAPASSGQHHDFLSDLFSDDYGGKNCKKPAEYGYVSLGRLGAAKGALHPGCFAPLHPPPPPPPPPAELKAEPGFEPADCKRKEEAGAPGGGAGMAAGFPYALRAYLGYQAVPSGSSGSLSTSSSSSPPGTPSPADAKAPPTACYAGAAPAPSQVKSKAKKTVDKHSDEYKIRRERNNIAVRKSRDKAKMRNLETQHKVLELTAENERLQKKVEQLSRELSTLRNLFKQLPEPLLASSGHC
Sequence of Aryl hydrocarbon receptor (Homo sapiens) (P35869 whole entry, looked up): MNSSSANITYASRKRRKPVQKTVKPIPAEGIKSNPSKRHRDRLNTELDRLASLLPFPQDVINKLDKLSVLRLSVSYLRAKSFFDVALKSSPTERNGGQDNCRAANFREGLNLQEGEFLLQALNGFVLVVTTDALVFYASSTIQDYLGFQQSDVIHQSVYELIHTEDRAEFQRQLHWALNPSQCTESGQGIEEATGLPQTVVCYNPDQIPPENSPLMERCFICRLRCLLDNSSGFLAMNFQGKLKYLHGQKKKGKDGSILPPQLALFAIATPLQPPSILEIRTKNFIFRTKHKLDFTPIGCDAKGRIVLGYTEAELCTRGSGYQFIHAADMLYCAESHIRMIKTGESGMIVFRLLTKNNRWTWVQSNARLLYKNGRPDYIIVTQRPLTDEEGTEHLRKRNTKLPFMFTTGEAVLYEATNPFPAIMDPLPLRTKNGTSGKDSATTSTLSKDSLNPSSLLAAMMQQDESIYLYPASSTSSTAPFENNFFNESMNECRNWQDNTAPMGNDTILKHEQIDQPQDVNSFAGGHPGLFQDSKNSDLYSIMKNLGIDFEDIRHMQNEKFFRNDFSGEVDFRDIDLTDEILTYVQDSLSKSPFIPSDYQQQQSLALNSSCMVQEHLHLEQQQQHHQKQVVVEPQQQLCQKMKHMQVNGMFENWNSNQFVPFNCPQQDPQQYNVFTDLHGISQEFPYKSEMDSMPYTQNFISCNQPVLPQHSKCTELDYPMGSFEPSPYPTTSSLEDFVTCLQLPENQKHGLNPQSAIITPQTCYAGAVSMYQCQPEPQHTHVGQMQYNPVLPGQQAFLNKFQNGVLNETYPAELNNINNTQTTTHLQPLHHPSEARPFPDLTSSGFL

Regarding `CCCCCC(=O)CC`, the outcome in assay [1], in [2], in assay [3], in assay [4], in assay [5] and in assay [6] was inactive. In addition, the molecule was classed as inactive in assay [7] and in assay [8].

Turning to `Nc1ccn([C@H]2CS[C@@H](CO)O2)c(=O)n1`, the result in assay [1], in assay [2], in [3], in assay [4], in [5] and in [6] was inactive. Also, the molecule was classed as inactive in assay [7], in assay [9] and in [8].

As to `CCCCCCC(O)CCCCCCCCCCC(=O)O` (centres undefined), the outcome in [1], in assay [2], in assay [3], in [4], in assay [5] and in assay [6] was inactive. In addition, the molecule was classed as inactive in assay [7] and in assay [8].

Take `CC1=CC[C@@]23C[C@@H]1C(C)(C)[C@@H]2CC[C@H]3C`: the result in assay [1], in assay [2], in assay [4], in assay [5], in assay [6] and in assay [7] was inactive. Further, the result in [9] and in assay [8] was inactive. Besides, the AC50 – broadly, the concentration giving half of the maximal activity seen – in assay [3] was 165 µM (active).

In the case of `CC(=O)CC(=O)Nc1ccccc1`, the outcome in assay [1], in [2], in assay [3], in assay [4], in [5] and in [6] was inactive. In addition, the outcome in [7], in assay [9] and in assay [8] was inactive.

`N#Cc1ccc(CC(=O)c2cccc(C(F)(F)F)c2)cc1`: the outcome in assay [1], in assay [2], in assay [3], in [4], in assay [5] and in [6] was inactive. Further, in assay [8], the outcome was inactive. The AC50 in assay [7] is 128 µM (active).

Consider `O=C(Nc1ccc([N+](=O)[O-])cc1)Nc1ccc([N+](=O)[O-])cc1` (tested in a mixture with another compound), for which the outcome in [1], in assay [2], in assay [3], in assay [5], in assay [6] and in assay [7] was inactive. For the same molecule, the outcome in assay [9] and in assay [8] was inactive.

For the molecule `CCCOC(=O)c1c(Cl)c(Cl)c(Cl)c(Cl)c1C(=O)OCCC`, the result in [1], in [4], in [6] and in assay [7] was inactive. In addition, the AC50 is 73.6 µM (active) in assay [2], 27 µM (active) in assay [3], 178 µM (active) in [5] and 59.9 µM (active) in assay [8].

`N[C@@H](Cc1cc(I)c(Oc2cc(I)c(O)c(I)c2)c(I)c1)C(=O)O`: the result in assay [1], in [2], in assay [3], in assay [5], in assay [6] and in [7] was inactive. In addition, the call in [9] and in [8] was inactive. In assay [4], the AC50 was 3.62 µM (active).

In the case of `CCO/C=C1\N=C(c2ccccc2)OC1=O`, the outcome in [1], in assay [2], in [3], in [4], in assay [5] and in [6] was inactive. Moreover, the outcome in assay [7], in assay [9] and in assay [8] was inactive.

As for `CC=Cc1ccc(OC)c(OC)c1`, the outcome in assay [1], in [2], in [3], in assay [4], in assay [5] and in assay [6] was inactive. Also, the outcome in assay [7] and in assay [8] was inactive.

`CCc1ccc(O)cc1`: the outcome in [1], in assay [2], in assay [3], in assay [5], in assay [6] and in assay [7] was inactive. Moreover, the outcome in [8] was inactive. Moreover, the AC50 in [4] is 68.7 µM (active).

`[O-]n1ccccc1=S.[O-]n1ccccc1=S.[Zn+2]`: the outcome in [1], in [2], in assay [3], in [4], in assay [5] and in assay [6] was inactive. Further, the call in [7], in assay [9] and in [8] was inactive.

Consider `c1ccc(CN(Cc2ccccc2)Cc2ccccc2)cc1`, for which the outcome in assay [1], in assay [2], in assay [5], in assay [6], in assay [7] and in assay [9] was inactive. Moreover, in [8], the molecule was classed as inactive. In addition, the AC50 in assay [3] was 18.4 µM (active).

For the molecule `CCOC(=O)C1OC1c1ccccc1` (centres undefined), the outcome in [1], in assay [6], in assay [7] and in assay [8] was inactive. Besides, the AC50 in [2] was 38.6 µM (active); in assay [3] it was 37.6 µM (active); in assay [4] it was 11.5 µM (active); in [5], 43.6 µM (active); in assay [9], 49.9 µM (active).

For the molecule `CCCCCCCCCCCCCC(=O)OCC(O)CO` (centres undefined), the outcome in assay [1], in assay [2], in [3], in assay [4], in assay [5] and in [6] was inactive. Besides, the result in assay [7], in assay [9] and in assay [8] was inactive.

For the molecule `O=C1OC[C@H](Cc2cccc(O)c2)[C@H]1Cc1cccc(O)c1`, the outcome in [1], in assay [2], in assay [5], in assay [6], in assay [7] and in [9] was inactive. For the same molecule, the outcome in assay [8] was inactive. Further, the AC50 in assay [3] was 13.9 µM (active).
